# Laboratory results reported in the supplement of paper PMC12340641.
# Whole data set: some 1,000 compounds, median “relative growth recovery (pomalidomide 10 uM = 100%, DMSO = 0%)” near -1.6, cut for the highest 2% near 21. The sample holds the highest values, similar compounds and a random draw of the others, so the mix is not that of the screen.
# Test system: HEK293FT dCK*-IKZF1
# Experiment: relative growth recovery (pomalidomide 10 uM = 100%, DMSO = 0%); higher = more growth rescue (IKZF1 fusion degradation)
# Conditions: compound concentration: 5 uM; AraC concentration: 0.3 uM; overnight pretreatment + 4 days AraC
# Experimental: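 Growth recovery screen of the molecular-glue-like (Specs) library. HEK293FT cells expressing a dCK*-IKZF1 fusion (primary) or dCK* alone (counter) were pretreated overnight with compound at 5 uM, then given 0.3 uM AraC for 4 days. Hoechst nuclei were counted by imaging. Primary: normalised to pomalidomide (100%) and DMSO (0%), mean of 2 replicates. Counter: normalised to no-AraC (100%) and AraC+DMSO (0%), single replicate.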
row,SMILES,relative growth recovery [%]
1,CC(=O)N1CCC(c2cccc(Nc3ncc(C)s3)n2)CC1,-19
2,O=C(CCn1ncc2c1CCCC2)N1CCOC(c2cccc(Nc3nccs3)n2)C1 (stereo unspecified),14.7
3,CCCOc1ccc(C(=O)Nc2ccc(S(=O)(=O)Nc3ncccn3)cc2)cc1,-3.33
4,Cc1csc(Nc2cccc(C3CCN(C(=O)c4nccc5ccccc45)CC3)n2)n1,-0.34
5,COc1cc(NS(=O)(=O)c2ccc(NC(=O)c3ccc(Br)o3)cc2)nc(OC)n1,2.29
6,Cc1cc(NS(=O)(=O)c2ccc(NC(=O)CCCOc3ccc(Cl)cc3)cc2)nc(C)n1,-1.54
7,Cc1cnc(Nc2cccc(C3CCN(C(=O)c4cccnc4)CC3)n2)s1,-18.6
8,COCC(=O)N1CCOC(c2cccc(Nc3nc(C)cs3)n2)C1 (stereo unspecified),2.9
9,O=C(Nc1ccc(S(=O)(=O)Nc2ncccn2)cc1)c1ccc([N+](=O)[O-])cc1,-0.33
10,Cc1cnc(Nc2cccc(C3CCCN3C(=O)Cn3cnc4ccccc43)n2)s1 (stereo unspecified),-19.5
11,COc1cc(NS(=O)(=O)c2ccc(NC(=O)COc3cccc(C)c3)cc2)nc(OC)n1,-18.6
12,CCCCc1cnc(Nc2cccc(C3CCN(C(=O)[C@@H]4CCCCN4)CC3)n2)s1,-11.4
13,CC(Oc1ccccc1)C(=O)Nc1ccc(S(=O)(=O)Nc2ncccn2)cc1 (stereo unspecified),-0.515
14,Cc1ccc(Nc2nc(C3CCCN(C(=O)/C=C/c4csc(C)n4)C3)cs2)nc1 (stereo unspecified),31.5
15,Cc1csc(Nc2cccc(C3CCCN3C(=O)Cc3ccc(F)cc3)n2)n1 (stereo unspecified),3.22
16,Cc1cc(NS(=O)(=O)c2ccc(NC(=O)c3ccccc3C)cc2)nc(C)n1,-1.93
17,COc1ccccc1OCC(=O)Nc1ccc(S(=O)(=O)Nc2ncccn2)cc1,1.59
18,COc1ccc(Cl)c2c1[nH]c1nc(SCC(=O)Nc3ccc(Cl)cc3)nnc12,2.88
19,Cc1cnc(Nc2cccc(C(C(=O)N(C)C)C3CCN(C(=O)[C@H](CC(C)C)NC(=O)OC(C)(C)C)CC3)n2)s1 (stereo partly specified),3.71
20,Cc1cnc(Nc2cccc(C3CN(C(=O)CC4CCCCC4)CCO3)n2)s1 (stereo unspecified),-11.7
21,CC(=O)N1CCCC(c2csc(Nc3ccccn3)n2)C1 (stereo unspecified),-1.67
